# SKKanGAS inh = S. pyogenes SKKanGAS growth inhibitors in kanamycin, primary screen, streptokinase expression inhibitor project, SKKanGAS strain, BacTiter-Glo luminescence; 6 h; inhibition, % at 7.5 µM; 1.3% of 300,000 active; AID 1662, 2009;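 active = mean replicate score, as percent of positive control median, at least 50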;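 note: strain carries kanamycin resistance gene driven by streptokinase promoter and grows in 40 µg/ml kanamycin; loss of luminescence reflects streptokinase promoter inhibition or plain growth inhibition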
# tim10-1 inh = growth inhibitors of tim10-1 mutant yeast, primary screen, luminescence, uHTS | S. cerevisiae tim10-1 ts strain growth, BacTiter-Glo, 24 h | inhibition, % at 20 µM | 2.2% of 330,000 active | AID 463190, 2010;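 active = inhibition of at least 40%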;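 note: mutant grown at 25 °C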
# tim23-1 inh = growth inhibitors of tim23-1 mutant yeast, primary screen, luminescence, uHTS. S. cerevisiae tim23-1 growth, BacTiter-Glo luminescence, 24 h. inhibition, % at 20 µM. 1.3% of 330,000 active;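 active = growth inhibition of the mutant yeast at or above 50%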;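 note: temperature-sensitive mutant grown at 25 °C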
# TIM10 inh = growth inhibitors of isogenic TIM10 control yeast, primary screen, counter-screen for tim10-1 yeast inhibitor project, luminescence, uHTS; S. cerevisiae TIM10 strain growth, BacTiter-Glo luminescence, 24 h; inhibition, % at 10 µM; 1.4% of 330,000 active; AID 463195, 2010;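 active = inhibition of 40% or more at the single tested concentration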;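 note: wild-type TIM10 isogenic control strain grown at permissive 25 °C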
# NALP1 inh = NALP1 inflammasome inhibitors in reconstituted yeast, colorimetric, S. cerevisiae, triplicate retest | S. cerevisiae NALP1/ASC/caspase-1 growth, X-gal OD620, 72 h | inhibition, % at 10 µM | 0.61% of 280,000 active; in the data active = inhibition mostly above about 24%, no sharp cut-off; inactive = mostly below about 32%
# NALP3 yeast inh = NALP3 inflammasome inhibitors in reconstituted yeast, primary screen, luminescence, uHTS. Yeast reconstituted NLRP3/ASC/caspase-1, beta-gal luminescence, 24 h. inhibition, % at 10 µM. 0.39% of 330,000 active. AID 2825, 2010;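 active = inhibition of 50% or more; inactive = inhibition below 50%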
# tim23-1 confirm = tim23-1 mutant yeast growth inhibitors, confirmation, luminescence, single concentration; inhibition, % at 20 µM; 83% of 4,400 active; shares compounds with tim23-1 inh; AID 463218, 2010; S. cerevisiae tim23-1 growth, BacTiter-Glo luminescence, 24 h;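 active = inhibition above about 39% in either of two replicate wells at 20 µM, limit read from the data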;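 note: temperature-sensitive tim23-1 mutant grown at 25 °C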
# Hits are given with their value; i = inactive; nt = no result shown. In the library only some 4.9% were active in any assay of this set; here they are far more common.
SMILES,SKKanGAS inh,tim10-1 inh,tim23-1 inh,TIM10 inh,NALP1 inh,NALP3 yeast inh,tim23-1 confirm
CC1=NN(c2ccccc2)C(=O)/C1=C/c1c(O)n(-c2ccc(F)c(Cl)c2)[nH]c1=O,72,i,58,i,i,i,43
O=C(NCCc1ccccc1)C(=O)NCC1OCCN1S(=O)(=O)c1ccc(F)cc1 (configuration not stated),i,i,i,i,i,i,nt
CN1c2ccsc2/C(=N/Nc2ccccc2)CS1(=O)=O,59.7,i,52.8,i,i,i,i
COc1cc(CNc2ccc(O)cc2)cc(Br)c1OCc1ccccc1,i,i,50,i,i,i,55
CC(C)CCNC(=O)NC(=O)COC(=O)/C=C/c1cc(Br)ccc1F,i,i,i,i,i,i,nt
COc1ccc(-c2cc(-c3ccccc3O)[nH]n2)cc1OC,i,i,i,i,i,i,nt
Cc1cc(OCC(=O)OCC(=O)N2c3ccccc3NC(=O)C2(C)C)ccc1Cl,nt,i,i,i,nt,i,nt
CCCCCCCCCC(=O)N[C@@H]1c2cc(OC)c(OC)cc2C[C@H]1O,nt,i,i,i,nt,nt,nt
O=S(=O)(c1ccc2c(c1)C(O)c1ccccc1CC2)C(F)(F)F (configuration not stated),nt,i,63,i,nt,i,45
COc1ccc(/C=C/c2c(-c3ccc(OC)cc3)sc3cc(OC)c(OC)cc23)cc1,nt,i,i,i,nt,i,nt
COc1ccc2c(c1)C(c1ccc([N+](=O)[O-])cc1)=NNC(c1ccco1)=N2,i,i,53,i,i,i,37
CCOc1ccc(CN(CC)C(=O)Cc2c[nH]c3ccccc23)cc1OC,i,i,i,i,i,i,nt
COc1ccc(CCC(=O)OCC(=O)N2CCN(S(=O)(=O)c3ccc(C)cc3C)CC2)cc1,nt,i,i,i,nt,i,nt
COc1ccc(O)c(C(=O)c2cnn(C(=O)c3cccc(N(C)C)c3)c2)c1,nt,i,58,i,nt,i,57
COc1cc(/C=C/[N+](=O)[O-])ccc1OC(=O)/C=C/c1ccc(F)cc1,i,i,54.7,i,i,i,51.3
O=C(Nc1ccc(NC(=O)C2CC2)nc1)c1cccnc1,i,i,53,i,i,i,i
COc1ccc(OC)c(C(=O)c2coc3ccc(OC(C)=O)cc23)c1,i,i,i,i,i,i,nt
O=C(COC(=O)Cc1ccc(Br)cc1)NC1CCCC1,nt,i,i,i,nt,i,nt
C=C(C(=O)Oc1ccccc1C(C)(C)C)c1ccccc1,nt,i,58.6,i,nt,i,56.4
Cc1cc(C)cc(N(C(C)C(=O)NC2CCCC2)S(C)(=O)=O)c1 (configuration not stated),i,i,88.5,i,i,i,i
COc1ccc(OC)c2c(C)cc(N3CCCCCC3)nc12,i,i,i,i,i,i,nt
O=C(Nc1ncc(Cc2cccc(Cl)c2)s1)C1CCCO1 (configuration not stated),i,i,50,i,i,i,43
Cc1cccc(N(C(=O)c2snc(C(N)=O)c2N)C(C(=O)NCc2ccccc2)c2ccncc2)c1 (configuration not stated),i,i,i,i,i,i,nt
FC(F)(F)c1cc(CCN2CCNC[C@@H]2CC2CCCCC2)cc(C(F)(F)F)c1,nt,i,64.8,i,nt,i,48.0
O=S(=O)(c1ccc(Br)s1)N1CCN(c2ccccn2)CC1,i,i,57,i,i,i,i
O=C(Nc1ccc2nsnc2c1)N1CCCCC1,i,i,i,i,i,i,nt
O=C(NC1CC2CCCC(C1)N2C(=S)Nc1ccccc1)C1CC1 (configuration not stated),i,i,i,i,i,i,nt
CC1Cc2ccccc2N1C(=O)COC(=O)c1ccc([N+](=O)[O-])o1 (configuration not stated),nt,i,56.6,i,nt,i,47.8
O=C(NCC(c1cccs1)N1CCOCC1)c1cccc([N+](=O)[O-])c1 (configuration not stated),i,i,i,i,i,i,nt

# Bioassay records deposited in PubChem by several laboratories.
